Assay outcomes deposited in PubChem by National Center for Advancing Translational Sciences (NCATS).
FBPA Giardia inh – qHTS Assay for Inhibitors of Fructose-1,6-bisphosphate Aldolase from Giardia Lamblia; AID 2451, 2010; A8B2U2; Potency, µM (highest dose often 59.6 µM), inactives show at the highest dose activity, negative = inhibition, actives largely listed as inhibitors; hit rate 0.71% among 290,000; purified Giardia FBPA; also: potency is read from the fitted curve at half-maximal effect; nearly all actives have a fitted effect of over 55% in size
Target sequence (A8B2U2 whole entry, looked up): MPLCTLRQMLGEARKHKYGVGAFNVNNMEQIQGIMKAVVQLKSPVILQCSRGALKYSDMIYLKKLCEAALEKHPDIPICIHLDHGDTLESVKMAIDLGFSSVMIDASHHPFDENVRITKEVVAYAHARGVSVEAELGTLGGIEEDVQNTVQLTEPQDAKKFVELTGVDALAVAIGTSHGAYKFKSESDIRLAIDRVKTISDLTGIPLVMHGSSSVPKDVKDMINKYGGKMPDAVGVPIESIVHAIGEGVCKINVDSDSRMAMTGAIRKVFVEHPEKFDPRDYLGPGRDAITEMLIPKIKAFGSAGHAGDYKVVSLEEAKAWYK
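Giardia FBPA (40 nM reagent) was preincubated 10 min at RT with compound (up to 57.5 uM final), then substrate plus GAPDH/TPI/NAD/arsenate coupling system with diaphorase/resazurin was added; resorufin fluorescence (525/598 nm) was read after 20 min.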
Sm TGR inh – qHTS Assay for the Inhibitors of Schistosoma Mansoni Peroxiredoxins. Potency, µM (top dose mostly 114 µM), for inactives: at the top dose activity change, negative = inhibition, most hits filed as inhibitors. Schistosoma mansoni thioredoxin glutathione reductase (TGR), Q962Y6. hit rate 3% among 360,000. purified TGR, DTNB reduction, TNB absorbance 405 nm; also: potency is read from the fitted curve at half-maximal effect; nearly all actives have a fitted effect of over 60% in size
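TGR 20 nM + NADPH 100 uM (dispensed conc.), cpd preinc 15 min RT; start with NADPH (500 uM addition) then DTNB (15 mM addition). Kinetic TNB absorbance, 405 nm filter. Four-parameter Hill fit across titration.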
TbPYK inhibitor – qHTS of Trypanosoma Brucei Inhibitors | pyruvate kinase (Trypanosoma brucei), Q57TT1 | TbPYK enzyme, Kinase-Glo Plus ATP luminescence, 45 min | Potency, µM (series often up to 76.8 µM), for the others: at the highest dose activity, negative = inhibition, usual class: inhibitors | hit rate 0.12% among 410,000 | AID 624173, 2012; also: potency is read from the fitted curve at half-maximal effect; nearly all actives have a fitted effect of over 50% in size
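Readout: single end-point luminescence (Kinase-Glo Plus, 10 min). Reaction conditions were TbPYK/substrate plus 130 uM ADP, 45 min at RT, pH 7.2 TEA buffer. No-enzyme wells served as controls, and data were normalized before concentration-response fitting.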
RE007 growth inh – qHTS Assay for Inhibitors of the HIV-1 protein Vpr. S. pombe RE007 Vpr strain, BacTiter-Glo ATP luminescence, 24 h. Potency, µM (highest dose often 92.2 µM), for the others: at the top dose activity change, negative = less growth, most hits filed as inhibitors. hit rate 0.21% among 360,000; active = well fitted falling curve with a large enough effect; inconclusive = small, poorly fitted or top-dose-only effect; inactive = no such curve, though single readings can be large or run the other way; also: potency is read from the fitted curve at half-maximal effect; nearly all actives have a fitted effect of over 50% in size
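Fission yeast strain RE007, carrying one chromosomally integrated HIV-1 vpr copy, was seeded at OD 0.01 in PMG+AL medium with 23 nL pinned compound. After 24 h at 30 °C and 99% humidity, viability was read by BacTiter-Glo luminescence.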
HCMV antiviral – qHTS Assay for inhibitors of the human cytomegalovirus (HCMV); hit rate 4.5% among 410,000; AID 1259415, 2018; activity change, negative = inhibition, % at 57.5 µM; HFF cells, HCMV-luciferase reporter, 72 h; active compounds read low; in the data active = activity change below about -60%; inconclusive = no clear call, values can overlap the other calls; inactive = above about -39%
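Inhibition of viral replication was scored as loss of reporter luminescence in HFFs infected with HCMV-luciferase (MOI 1 PFU/cell) for 72 h; compounds tested at 2 doses, normalized to buffer and Salinomycin controls.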
FMDV inh – High Throughput Screening for Foot and Mouth Disease Virus Antivirals | FMDV antiviral cell-based qHTS | Potency, µM (titrated, usually from 57.9 µM), inactives show at the highest dose activity change, negative = inhibition, usual class: inhibitors | hit rate 1.2% among 410,000 | AID 1159524, 2015; calls by dose curve; tested in HEK293T cells; also: read-out not given here; potency is read from the fitted curve at half-maximal effect; nearly all actives have a fitted effect of over 45% in size
* = called active by the depositor. Compounds with a hit are over-represented: about 7.7% of the library has one in this group of screens. Unless noted, calls follow the shape of the dose curve; as a rule, active = well fitted curve in the direction sought with a large enough effect; inconclusive = small, poorly fitted or top-dose-only effect, or another doubt; inactive = no such curve, though single readings can be large; an effect the other way counts as inactive or inconclusive. % is scaled to controls: 0 for no effect and ±100 for the full control effect.

How did CCCC(O)c1nc2ccccc2n1CCCOc1ccc(Cl)cc1 (stereo unspecified) do in these assays?
Sm TGR inh: 2%; TbPYK inhibitor: 1%; HCMV antiviral: -76*; FMDV inh: 20µM*

How did COCC(=O)Oc1c(Sc2ccccc2[N+](=O)[O-])c(C)nn1C(C)(C)C do in these assays?
FBPA Giardia inh: -4%; Sm TGR inh: inconclusive; TbPYK inhibitor: -12%; RE007 growth inh: 6%; HCMV antiviral: -101*; FMDV inh: -10%

How did CC(C)(C)NC(=O)C12CCC(C)(c3nc4ccccc4nc31)C2(C)C (stereo unspecified) do in these assays?
FBPA Giardia inh: 3%; Sm TGR inh: 4%; TbPYK inhibitor: 0%; RE007 growth inh: -14%; HCMV antiviral: -94*; FMDV inh: -28%

How did Cc1cc2nc(-c3cccc(NC(=O)CSc4ccc(Cl)cc4)c3)oc2cc1C do in these assays?
Sm TGR inh: 2%; TbPYK inhibitor: 3%; HCMV antiviral: 53; FMDV inh: 24%

How did CCOc1ccc(CCNC(=O)CCCn2nc(C)c3c(C)n(-c4ccccc4)nc3c2=O)cc1 do in these assays?
Sm TGR inh: 0%; TbPYK inhibitor: -1%; RE007 growth inh: 1%; HCMV antiviral: inconclusive; FMDV inh: -15%

How did O=S(=O)(c1ccc(F)cc1)N1CCc2ccccc21 do in these assays?
FBPA Giardia inh: -10%; Sm TGR inh: 6%; TbPYK inhibitor: 9%; RE007 growth inh: 0%; HCMV antiviral: -34; FMDV inh: -21%

Results for COc1ccc(N/C=C(\C=C\C#N)S(=O)(=O)c2ccccc2)cc1 ?
FBPA Giardia inh: 4%; Sm TGR inh: 6.3µM*; TbPYK inhibitor: 0%; RE007 growth inh: 1%; HCMV antiviral: -5; FMDV inh: inconclusive

What do the screens show for `Cc1ccc(S(=O)(=O)C(CNC(=O)C(=O)NCCc2ccccc2)c2cccs2)cc1` (stereo unspecified)?
Sm TGR inh: inconclusive; TbPYK inhibitor: -6%; HCMV antiviral: -31; FMDV inh: inconclusive

Results for CO/N=C(/C(=O)N[C@@H]1C(=O)N2C(C(=O)O)=C(CSc3nc(C)c(CC(=O)O)s3)CS[C@H]12)c1csc(N)n1 ?
TbPYK inhibitor: 1%

How did FC(F)(F)c1cccc(N2CCN(c3ncnc4c3nc3n4CCCC3)CC2)c1 do in these assays?
Sm TGR inh: 4%; TbPYK inhibitor: 2%; HCMV antiviral: -73*; FMDV inh: 20µM*

How did CCOC(=O)c1c(C)oc2ccc(N(C(=O)Oc3ccccc3)S(=O)(=O)c3ccc(CC)cc3)cc12 do in these assays?
Sm TGR inh: 10%; TbPYK inhibitor: 2%; HCMV antiviral: 6; FMDV inh: 5%

Results for CCC/C=C(\CCC)C(NC(=O)OCC(C)C)c1ccccc1 (stereo unspecified) ?
FBPA Giardia inh: 7%

What do the screens show for `NC(=O)C(c1ccccc1)(c1ccccc1)[C@@H]1CCN(CCc2ccc3c(c2)CCO3)C1`?
TbPYK inhibitor: -1%

How did COc1ccccc1C1CN(CCNC(=O)[C@@H]2CSC(=O)N2)Cc2ccccc2O1 (stereo partly specified) do in these assays?
FMDV inh: 58%

How did CCC(C)NC(=O)CSc1nc2cc3c(cc2c(=O)n1CCCCCC(=O)NCc1ccc(OC)cc1)OCO3 (stereo unspecified) do in these assays?
Sm TGR inh: 2%; TbPYK inhibitor: 6%; HCMV antiviral: 28; FMDV inh: -3%

What do the screens show for `S=c1[nH]nc(-c2ccccc2Cl)n1/N=C/C=C/c1ccco1`?
FBPA Giardia inh: -10%; Sm TGR inh: 20µM*; TbPYK inhibitor: inconclusive; RE007 growth inh: 2%; HCMV antiviral: -5; FMDV inh: -14%

Results for Cc1ccc(C)c(OCC(=O)N/N=C/c2c(C)nn(-c3ccccc3)c2Cl)c1C ?
FBPA Giardia inh: 11%; Sm TGR inh: -11%; TbPYK inhibitor: 3%; RE007 growth inh: 2%; HCMV antiviral: -68*; FMDV inh: -17%

How did CCCCCCNC(=O)c1cc(S(=O)(=O)N2CCc3ccccc32)ccc1F do in these assays?
FBPA Giardia inh: 5%; Sm TGR inh: 9%; TbPYK inhibitor: -12%; RE007 growth inh: 12%; HCMV antiviral: -69*; FMDV inh: -14%

How did CC(C)(C)OC(=O)C[C@H]1C/C=C\C[C@@H](CC(=O)NCCO)C(=O)N[C@H](Cc2ccccc2)COC1=O do in these assays?
TbPYK inhibitor: 8%; RE007 growth inh: 3%; HCMV antiviral: -61*; FMDV inh: -17%

Results for Cc1cc(N2CCCCC2)nc(NCc2ccccc2)n1 ?
FBPA Giardia inh: 8%; Sm TGR inh: -5%; TbPYK inhibitor: 1%; RE007 growth inh: -4%; HCMV antiviral: -64*; FMDV inh: 32µM*

Results for COc1ccc(/C=N/NC(=O)CN(c2ccc(OC)cc2)S(=O)(=O)c2ccccc2)cc1 ?
FBPA Giardia inh: -2%; Sm TGR inh: 1%; TbPYK inhibitor: -18%; RE007 growth inh: -4%; HCMV antiviral: -16; FMDV inh: 2%

How did Cc1nn(C)c2c1c(C(F)(F)F)cc(=O)n2C(C)C(=O)NCCc1ccc(Cl)cc1 (stereo unspecified) do in these assays?
Sm TGR inh: -11%; TbPYK inhibitor: -3%; HCMV antiviral: -2; FMDV inh: -20%

Results for CC(=O)Oc1ccc(N2C(=O)C3C(C2=O)C(C(=O)c2ccc(Cl)cc2)N2CCCC32)cc1 (stereo unspecified) ?
FBPA Giardia inh: 17%; Sm TGR inh: 20µM*; TbPYK inhibitor: -28%; RE007 growth inh: -18%; HCMV antiviral: -33; FMDV inh: inconclusive

How did CCOc1ccc(C(=O)N2CCCCCC2)cc1 do in these assays?
FBPA Giardia inh: 0%; Sm TGR inh: -2%; TbPYK inhibitor: 2%; RE007 growth inh: 23%; HCMV antiviral: 33; FMDV inh: 18%

Results for Cc1ccc(N2C(=O)C3C(C2=O)C(C(=O)c2ccc(Cl)cc2)N2CCCC32)cc1 (stereo unspecified) ?
FBPA Giardia inh: -5%; Sm TGR inh: 28µM*; TbPYK inhibitor: 3%; RE007 growth inh: -19%; HCMV antiviral: 41; FMDV inh: -10%

What do the screens show for `CSc1ccc(CCNC(=O)c2cc3cc(S(=O)(=O)N4CCCCC4)ccc3n2C)cc1`?
Sm TGR inh: -1%; TbPYK inhibitor: -12%; HCMV antiviral: -67*; FMDV inh: inconclusive

What do the screens show for `CNC1=C(N(C(C)=O)c2ccc(Br)cc2)C(=O)c2ccccc2C1=O`?
FBPA Giardia inh: inconclusive; Sm TGR inh: -14%; TbPYK inhibitor: -18%; RE007 growth inh: inconclusive; HCMV antiviral: -100*; FMDV inh: 8.9µM*

Results for Cc1cc(C)c2c(CC(=O)NC3CCS(=O)(=O)C3)coc2c1 (stereo unspecified) ?
FBPA Giardia inh: -1%; Sm TGR inh: -9%; TbPYK inhibitor: 0%; RE007 growth inh: 4%; HCMV antiviral: active; FMDV inh: -15%
